# Assay results taken from the supplement of paper PMC6555819.
# Experiments:
# Experiment in all cases: PBM binding z-score (relative to random genomic background probes); higher = stronger binding; sequences stand for … in GC…GCGATTGACAGCGTAGAATGAAGG
# [1] = tested on: RARb homodimer (NR concentration 270 nM)
# How it was run: (§1)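 Random background probes are the reference for binding z-scores. These scores derive from regression-normalized fluorescence on custom Agilent 4×180K protein-binding microarrays incubated 1 h with ligand-free nuclear receptor dimers. Binding was detected with antibodies against each partner (one per run).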
# [2] = tested on: RARg:RXRa (NR concentration 270 nM, RXRa partner concentration 90 nM)
# How it was run: as §1
# [3] = tested on: RARg homodimer (NR concentration 270 nM)
# How it was run: as §1
# [4] = tested on: RXRa DBDmut IVT, anti-RXR (DBD mutation: RXRa K156A/R161A, NR concentration 90 nM)
# How it was run: as §1
# [5] = tested on: RXRa homodimer (NR concentration 180 nM)
# How it was run: as §1
# [6] = tested on: THRa:RXRa (NR concentration 90 nM, RXRa partner concentration 90 nM)
# How it was run: as §1
# [7] = tested on: THRa homodimer (NR concentration 90 nM)
# How it was run: as §1
# [8] = tested on: VDR:RXRa (NR concentration 270 nM, RXRa partner concentration 90 nM)
# How it was run: as §1
# [9] = tested on: VDR homodimer (NR concentration 270 nM)
# How it was run: as §1
Sequence,PBM binding z-score [1],PBM binding z-score [2],PBM binding z-score [3],PBM binding z-score [4],PBM binding z-score [5],PBM binding z-score [6],PBM binding z-score [7],PBM binding z-score [8],PBM binding z-score [9]
CGAACTAGGACAAGGACAGTGAATCTCCGCACGC,0.532,0.083,0.606,0.343,0.0441,1.8,1.32,-0.159,0.0217
CCGATTGGGGCATAAGGTTACCATAAGCCAGCCC,1.76,1.79,1.12,0.0114,1.14,2.16,1.14,0.31,-0.374
CGAACTAGGTCAAGTACAGTGAATCTCCGCACGC,3.33,4.45,5.13,2,3.13,3.03,1.56,2.02,1.45
AGTCAAAGTTCAGGAGGAGGTAACGTAAAGCACG,3.59,5.4,4.92,3.04,3.26,2.88,0.548,2.89,2.16
CAAGACAGGTGAGAAGGTAACTCAGCCTCGATTA,0.607,0.784,0.824,-0.536,0.481,0.413,0.475,-0.155,-0.249
TCTAGTTGGTCAGGGAGGTCACACACGACGGGTA,4.42,4.31,3.88,1.08,4.14,3.63,2.88,5.4,3.18
AGTCAAAGTTCTGGACGAGGTAACGTAAAGCACG,-0.148,0.171,0.32,-0.639,0.0678,1.41,0.761,-0.216,-0.322
CGTCAAAGTTCAAGGTACCGTAACAGAAAGCAGC,3.94,5.07,6.14,4.56,4.33,2.06,0.154,3.76,3.09
AGTCAAAGATCACTAGGTAACGTAAGATTCAGCT,-0.307,0.422,0.489,-0.0538,0.356,0.378,-0.116,-0.124,-0.051
TAGCCTAGGTCAGATCGGGCCTGTATACGCTATA,1.97,2.53,3.21,-0.396,1.29,2.64,-0.216,0.0712,-0.157
ACTAATAGTTGACTTAGGGCAACCGATACGACGC,0.958,0.412,0.996,0.674,0.408,1.6,0.383,0.357,0.15
CGAACGAGGGCATGAGTTGATACCAAATGCCGAT,1.11,1.48,1.6,2.37,0.992,1.37,-0.127,1.83,1.57
CCTTACGGGTCAATCCAGGTTATAGCATCGGAGT,3,4.49,4.17,1.75,4.31,4.93,0.547,4.64,1.32
CGTCCAAGCTCAGAGAGGTCAGTGAATGCCGAGT,3.56,2.72,2.99,0.551,2.36,2.19,0.794,2.2,2.2
CCTTACGGGTCACTGACACGTTATAGCATTTGGA,2.9,4.76,4.47,2.05,4.94,2.5,0.436,3.23,0.844
ACACCAAGGTGATCGTGAGGTCGTTGATACTAAC,1.69,2.28,0.878,1.13,1.64,3.42,2.39,3.21,2.69
